Laboratory results reported in PubChem BioAssay AID1376 (SRMLSC, 2008).
Among all 220,000 compounds or so, about 530 (0.24%) were called active. This excerpt belongs to a sample that is enriched for actives. Potency and affinity values are given separately. Values without a mark were called inactive. Rule as the data show it: active = inhibition above about 13%; inconclusive = no clear call, values can overlap the other calls; inactive = below that.

These compounds were tested against Bifunctional protein GlmU (Mycobacterium tuberculosis (strain ATCC 25618 / H37Rv)) (UniProt P9WMN3) (assay: inhibition of mycobacterial GlmU enzyme – biochemical, glucosamine-1-phosphate acetyltransferase (AID 1376;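 also: 0% = complete reaction with vehicle and 100% = reaction without substrate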)). Conditions: M. tuberculosis GlmU acetyltransferase enzyme assay; active compounds read high;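 tested at 30 µM in the primary screen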.
Sequence of Bifunctional protein GlmU (Mycobacterium tuberculosis (strain ATCC 25618 / H37Rv)) (P9WMN3 whole entry, looked up): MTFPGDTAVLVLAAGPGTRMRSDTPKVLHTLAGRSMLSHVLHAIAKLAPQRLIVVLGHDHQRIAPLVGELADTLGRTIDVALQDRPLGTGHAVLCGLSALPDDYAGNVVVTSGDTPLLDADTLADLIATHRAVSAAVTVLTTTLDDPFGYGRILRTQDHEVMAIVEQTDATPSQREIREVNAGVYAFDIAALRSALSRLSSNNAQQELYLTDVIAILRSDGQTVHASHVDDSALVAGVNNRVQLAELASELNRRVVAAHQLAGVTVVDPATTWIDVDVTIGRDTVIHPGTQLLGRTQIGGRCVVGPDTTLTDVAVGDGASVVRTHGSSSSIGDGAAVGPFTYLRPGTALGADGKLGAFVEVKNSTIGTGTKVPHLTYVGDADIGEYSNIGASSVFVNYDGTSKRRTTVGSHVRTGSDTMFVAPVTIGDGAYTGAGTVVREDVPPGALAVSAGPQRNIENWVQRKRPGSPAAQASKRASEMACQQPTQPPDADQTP

SMILES | inhibition
O=C(O)c1cccc(S(=O)(=O)N2CCN(C(c3ccccc3)c3ccccc3)CC2)c1 | -1.93%
Cc1ccc2nc(-c3ccc(NC(=O)CSCC(=O)O)cc3)sc2c1 | 4.5%
CC(=O)NC(=O)NC1OC(=O)C(Cl)=C1Cl (centres undefined) | 2.53%
O=C(O)CC(C(=O)O)N1C(=O)/C(=C/C=C/c2ccco2)SC1=S (centres undefined) | 17.9% (active)
Cc1ccc(-n2c(SCC(=O)NC3CCS(=O)(=O)C3)nc3ccccc3c2=O)cc1 (centres undefined) | -6.07%
O=C(O)c1ccccc1C(=O)Nc1ccc(Oc2ccccc2)cc1 | 0.7%
Cc1oc2cc(O)ccc2c(=O)c1-c1cnn(-c2ccccc2)c1 | 1.72%
O=c1/c(=C\c2cccn2-c2ccccc2)sc2nc3ccccc3n12 | -1.22%
COc1cc(C(c2c(O)c3ccccc3oc2=O)c2c(C)n(C)n(-c3ccccc3)c2=O)ccc1O (centres undefined) | 22.1%
NC(=O)CSc1nc(-c2ccccc2)nc2c1CCCC2 | -3.87%
COC(=O)c1ccccc1NC(=O)N1CCN(c2ccccc2)CC1 | -3.35%
COc1ccc(NC(=O)C2=C(C)Nc3nc(CCCO)nn3C2c2ccc(OC)c(OC)c2)cc1 (centres undefined) | 6.23%
Cc1ccc(C(=O)N/N=C\c2ccc(-c3ccc(Cl)c(Cl)c3)o2)cn1 | -1.63%
Clc1ccc(CSc2nnc(Cn3cnc4ccccc43)o2)cc1 | 15% (active)
NS(=O)(=O)c1ccc(CCNC(=O)CCCC2=NS(=O)(=O)c3ccccc3N2)cc1 | 2.45%
COC(=O)c1n[nH]nc1-c1ccccc1 | 2.77%
CCOc1ncccc1C(=O)Nc1nnc(C2CC2)s1 | 8.29%
CCOC(=O)/C(C#N)=C/Nc1cc(C(=O)OCC)cc2c(OC)c(OC)ccc12 | 26.4% (active)
COc1cc(OC)c(-c2c3cc(O)c(=O)cc-3oc3cc(O)c(O)cc23)cc1OC | 8.01%
CCCc1c(C)c(C#N)c2nc3ccccc3n2c1NCCCN1CCOCC1 | 11.7%
O=c1cc[nH]c2c(C(F)(F)F)cccc12 | 2.39%
c1cncc(-c2nnc3n2CCC3)c1 | -0.26%
COc1ccc(C(CNC(=O)COc2ccccc2-c2ccccc2)N2CCOCC2)cc1 (centres undefined) | -8.37%
CC1(C)CC(=O)C=C(NNC(=O)c2cccnc2)C1 | -2.32%
COc1ccc2c(c1)c(C(=O)CN1CCOCC1)c(C)n2C | 5.7%
COC(=O)c1ccccc1NC(=O)/C=C/c1ccco1 | -3.26%
Cc1cccc(NC(=O)CCc2ccc(S(=O)(=O)NC3CCCCC3)cc2)c1 | 4.56%

SMILES | inhibition
CCOC(=O)N1CCN(CC(=O)N2c3ccccc3CCc3ccccc32)CC1 | -2.37%
CCOC(=O)C1CCN(c2nc(N)c3c(N)nc(SCC(=O)O)cc3c2C#N)CC1 | 14.2% (active)
COc1cc(C(=O)N2CCN=C2c2ccccc2)cc(OC)c1OC | -4.46%
CC(=O)Nc1cccc(Oc2ccc([N+](=O)[O-])cc2Cl)c1 | 2.81%
CCn1c2ccccc2c2cc(/C=N/n3cnnc3)ccc21 | 6.56%
Cc1nn(-c2ccccc2)c(=S)c2ccccc12 | -0.11%
COc1ccccc1N1CCN(C(=O)/C=C/c2c(Cl)nc3ccccn23)CC1 | 1.7%
O=C(NCCO)Nc1ccc2nc(-c3ccco3)c(-c3ccco3)nc2c1 | 19.4% (active)
O=C1NC(=S)N(Cc2ccco2)C(=O)/C1=C\c1cccs1 | 96% (active)
S=c1nc(C2CCCCC2)[nH]c2ccccc12 | -2.69%
COc1ccc(C(c2c(O)c3ccccc3oc2=O)c2c(C)n(C)n(-c3ccccc3)c2=O)cc1 (centres undefined) | 1.51%
CCC(C)(C(=O)NC1CCCC1)N(C)C(=O)c1ccccn1 (centres undefined) | -5.14%
Cc1cc(C)nc(Sc2ccc(/C=C(\C#N)C(N)=O)o2)n1 | 3.14%
N#Cc1nc(Cc2cccc3ccccc23)oc1N1CCC(C(N)=O)CC1 | 1.98%
COc1cccc(N2[C@@H](CC(=O)O)c3cc(C(F)(F)F)ccc3S2(=O)=O)c1 | 7.93%
O=[N+]([O-])c1cc(S(=O)(=O)N2CCCC2)ccc1N/N=C/c1cccnc1 | -1.08%
Cc1nc(Nc2ccccc2)sc1C(=O)Nc1ccccc1 | 2.24%
O=C1/C(=C\c2ccco2)SC(=S)N1c1ccccc1 | 8%
COc1ccc(S(=O)(=O)NC2CC(C)(C)NC(C)(C)C2)c(C)c1C | 13.6% (active)
COC(=O)c1ccccc1CCC(C)=O | -1.25%
Cn1c(O)c(C=NC2CC(C)(C)NC(C)(C)C2)c(=O)n(C)c1=O | 1.39%
C(=N\Nc1ncnc2ccccc12)/c1ccccc1 | 4.18%
COc1ccc(Sc2ccc(/C=C3\C(=O)NN(c4ccccc4)C3=O)o2)cc1 | 7.34%
Cc1cc(NC(=O)CSc2nc(-c3ccccc3)c(C#N)c(=O)[nH]2)no1 | 8.24%
CC(=O)c1ccc(NC(=O)c2ccc3nc(-c4ccco4)c(-c4ccco4)nc3c2)cc1 | 14.4% (active)
CCCCOc1ccc(C(=O)N2CCC(C)CC2)cc1 | -0.91%
N#CC1=C(N)Oc2c(oc(CO)cc2=O)C1c1ccsc1 (centres undefined) | -2.69%
